In PubChem BioAssay (NCATS):
Values without a mark were called inactive. Records with an inconclusive call do not appear. A call without a number means that no potency is given here. Active and inactive are the calls of the source. Calls come from the whole dose curve; as a rule, active = well fitted curve in the direction sought with a large enough effect; inconclusive = small, poorly fitted or top-dose-only effect, or another doubt; inactive = no such curve, though single readings can be large; an effect the other way counts as inactive or inconclusive.

How the values were obtained:
[1] = qHTS to identify inhibitors of the type 1 interferon - major histocompatibility complex class I in skeletal muscle: primary screen against the NCATS LOPAC collection (AID 1347405); details: iHSKM muscle cells, IFN-b-induced MHC-I HiBiT luminescence, 24 h; series mostly up to 45.9 µM;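 note: lytic HiBiT luminescence reporting HLA-B protein level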; note: potency is the fitted concentration of half-maximal effect
Summary of the method: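 After 24 h at 37 C with compounds (7-point, 1:4.3 dilutions, 46 uM top final) plus 4 ng/ml IFN-beta, luminescence from lytic HiBiT detection was measured. HLA-B*08:01 in C25cl48 myoblasts carried an endogenous C-terminal HiBiT tag; medium lacked dexamethasone.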

[2] = qHTS for inhibitors of adenylyl cyclases using a fission yeast platform: a pilot screen against the NCATS LOPAC library (AID 1347410); details: S. pombe CHP2027, fbp1-GFP fluorescence, 18 h, yeast expressing mammalian AC9 and human GNAS; series mostly up to 57.5 µM
Summary of the method: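 S. pombe CHP2027 (AC9-GNAS-PDE4D2) carrying a PKA-repressed fbp1-GFP reporter was exposed to LOPAC compounds (final up to 57 µM) for 18 h at 30C in the dark, in EMM with histidine, lysine and uracil; GFP gain-of-signal read by laser scanning cytometry.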

[3] = biological target: Protein phosphatase 1D (Homo sapiens) (UniProt O15297); assay: RapidFire Mass Spectrometry qHTS Assay for Modulators of WT P53-Induced Phosphatase 1 (WIP1) (AID 1347424); details: WIP1 dephosphorylation of phosphopeptide, RapidFire MS; series mostly up to 63 µM;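 note: amount of dephosphorylated VEPPL-S-QETFS peptide product formed by WIP1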; note: potency is the fitted concentration of half-maximal effect
Summary of the method: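 Mass-spectrometric measurement of dephosphorylated peptide after a 5 min room-temperature reaction of 10 nM WIP1 with 2 uM phosphopeptide, following 1 h compound preincubation in 30 mM MgCl2 buffer.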

[4] = biological target: Protein phosphatase 1D (Homo sapiens) (UniProt O15297); assay: Rhodamine-PBP qHTS Assay for Modulators of WT P53-Induced Phosphatase 1 (WIP1) (AID 1347425); details: recombinant WIP1, Rhodamine-PBP phosphate fluorescence, real-time; series mostly up to 57.5 µM
Summary of the method: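 WIP1 (5 nM final) was preincubated with compound for 1 hour at room temperature. It then dephosphorylated 10 uM VEPPL-pS-QETFS peptide in Tris-HCl pH 7.5 with 30 mM MgCl2. Released Pi was detected by 10 uM Rh-PBP fluorescence (ex 525/em 598 nm) read at 1-min intervals for 11 min, as delta f1 - f0.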

[5] = biological target: Calcium and integrin-binding protein 1 (Homo sapiens) (UniProt Q99828); assay: Confirmatory qHTS for Identification of Calcium Integrin Binding Protein 1 (CIB1) Competitor (AID 1508617); details: CIB1 binding competition assay, biochemical qHTS; series mostly up to 57.1 µM; note: nearly all actives have a fitted effect of over 65% in size
Summary of the method: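 FP competition: CIB1-GST (1 uM final) in 5 mM HEPES pH 7.4, 125 mM NaCl, 5 mM CaCl2, 0.01% Tween20 preincubated 15 min RT with compounds (up to 114 uM), then FITC-alphaIIb peptide (100 nM), 15 min RT; Ex 480/Em 540.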

[6] = biological target: Calcium and integrin-binding protein 1 (Homo sapiens) (UniProt Q99828); assay: Validation qHTS for Identification of Calcium Integrin Binding protein 1 (CIB1) Competitor (AID 1508618); details: CIB1-GST / FITC-alphaIIb peptide fluorescence polarization; series mostly up to 114 µM
Summary of the method: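 Fluorescence polarization with 1 uM CIB1-GST and 100 nM FITC-alphaIIb peptide in HEPES pH 7.4, NaCl, 5 mM CaCl2, Tween20. Compounds at up to 114 uM final, preincubated with protein 15 min; read after 15 min more at RT.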

[7] = qHTS to identify inhibitors of the type 1 interferon - major histocompatibility complex class I in skeletal muscle: primary screen against the NCATS Pharmaceutical Collection (AID 1347407); details: human skeletal muscle cells, IFN-b-induced MHC-I HiBiT luminescence, 24 h; series mostly up to 45.9 µM;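 note: luminescence of HiBiT knocked into endogenous HLA-B as interferon-induced MHC class I level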; note: potency is the fitted concentration of half-maximal effect
Summary of the method: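 Immortalized human myoblasts (C25cl48) with HiBiT knocked into endogenous HLA-B*08:01 were stimulated with 4 ng/ml IFN-beta and treated with compounds (8-point, 1:5, top 46 uM final) for 24 h at 37 C; HiBiT lytic luminescence read.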

[8] = Validation qHTS assay for inhibitors of Activation Induced Cytidine Deaminase (AID): UDG Counterscreen signal (AID 1347427); details: biochemical UDG counterscreen, fluorescence signal; series mostly up to 115 µM
Summary of the method: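 Fluorescence at 560 nm excitation, 665 nm emission reports UDG signal after 250 mM NaOH (2x) addition and 30 min. Enzymes (AID 1 uM, UDG 2 U/mL, at 4/3x) preincubated 10 min with compound, then 4 h with 4x 250 nM DJC20/DJC23 substrate at room temperature.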

[9] = biological target: Single-stranded DNA cytosine deaminase (Homo sapiens) (UniProt Q9GZX7); assay: Validation qHTS assay for inhibitors of Activation Induced Cytidine Deaminase (AID): AID signal (AID 1347429); details: Recombinant AID, FRET ssDNA deamination with UDG, fluorescence; series mostly up to 115 µM
Summary of the method: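 Compounds (final up to 114 uM) preincubated with AID plus UDG; 250 nM DJC20/DJC23 substrate mix (4x stock) added, 4 hr at room temperature, then NaOH, 30 min. Read 1 fluorescence at 540 nm excitation, 590 nm emission.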

[10] = Primary qHTS for inhibitors of La Crosse Virus (LACV) - induced cell death in SH-SY5Y cells (AID 1508616); details: SH-SY5Y LACV cytopathicity rescue, ATP luminescence, 6 d; series mostly up to 9.63 µM;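 note: top concentration of the series differs between compounds; higher means more rescue of cells from virus-induced death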
Summary of the method: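 Rescue of virus-induced death was read as ATPLite luminescence after 6 days at 37C, scaled between DMSO wells with LACV and without virus. Cells were SH-SY5Y, 6000/well, infected at 0.01 MOI after compound addition.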

[11] = biological target: Calcium and integrin-binding protein 1 (Homo sapiens) (UniProt Q99828); assay: Primary qHTS for Identification of Calcium Integrin Binding Protein 1 (CIB1) Competitor (AID 1508620); details: CIB1-GST / FITC-alphaIIb peptide fluorescence polarization; series mostly up to 114 µM;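 note: GST tagged CIB1 binding a fluorescein labelled alphaIIb integrin peptide tracer; top concentration of the series differs between compounds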
Summary of the method: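 Fluorescence polarization competition: CIB1-GST (1 uM final) preincubated with compound 15 min at room temperature, then FITC-labeled alphaIIb peptide (100 nM final) added for another 15 min. Polarization read at Ex 480/Em 540.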

[12] = qHTS to identify inhibitors of the type 1 interferon - major histocompatibility complex class I in skeletal muscle: primary screen against the NCATS Mechanism Interrogation Plate v5.0 (MIPE) Libary (AID 1347411); details: iHSKM cells + IFN-b, HiBiT-tagged MHC-I luminescence, 24 h; series mostly up to 45.8 µM; note: nearly all actives have a fitted effect of over 65% in size
Summary of the method: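 Luminescence from CRISPR HiBit-tagged endogenous HLA-B in human myoblasts reported MHC class I level after 24 h of IFN-beta (4 ng/ml) plus compound. Compounds ran as 11-point 1:3 series, top 46 uM final.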

Protein phosphatase 1D (Homo sapiens), sequence (O15297 whole entry, looked up): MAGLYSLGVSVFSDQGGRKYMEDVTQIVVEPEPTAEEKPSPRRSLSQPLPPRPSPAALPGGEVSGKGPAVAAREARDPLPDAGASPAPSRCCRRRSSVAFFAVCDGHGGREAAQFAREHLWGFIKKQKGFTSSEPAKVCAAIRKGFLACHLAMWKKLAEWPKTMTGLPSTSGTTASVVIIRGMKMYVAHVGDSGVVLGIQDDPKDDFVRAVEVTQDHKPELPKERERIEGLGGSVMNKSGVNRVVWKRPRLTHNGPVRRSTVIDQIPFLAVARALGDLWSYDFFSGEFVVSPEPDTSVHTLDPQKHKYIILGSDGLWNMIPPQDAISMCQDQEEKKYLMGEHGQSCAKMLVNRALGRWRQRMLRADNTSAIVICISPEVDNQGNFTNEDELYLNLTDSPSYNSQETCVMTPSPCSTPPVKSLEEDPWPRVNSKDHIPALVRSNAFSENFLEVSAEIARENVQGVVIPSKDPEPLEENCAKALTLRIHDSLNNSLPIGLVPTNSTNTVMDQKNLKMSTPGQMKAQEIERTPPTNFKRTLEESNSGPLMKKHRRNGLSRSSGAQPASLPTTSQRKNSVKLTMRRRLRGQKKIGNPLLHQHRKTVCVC
Calcium and integrin-binding protein 1 (Homo sapiens), sequence (Q99828 whole entry, looked up): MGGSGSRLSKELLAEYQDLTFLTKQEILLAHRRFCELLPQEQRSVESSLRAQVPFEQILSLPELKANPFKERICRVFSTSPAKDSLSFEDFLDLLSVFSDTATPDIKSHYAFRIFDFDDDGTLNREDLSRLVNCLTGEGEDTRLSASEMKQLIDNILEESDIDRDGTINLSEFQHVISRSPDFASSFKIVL
Single-stranded DNA cytosine deaminase (Homo sapiens), sequence (Q9GZX7 whole entry, looked up): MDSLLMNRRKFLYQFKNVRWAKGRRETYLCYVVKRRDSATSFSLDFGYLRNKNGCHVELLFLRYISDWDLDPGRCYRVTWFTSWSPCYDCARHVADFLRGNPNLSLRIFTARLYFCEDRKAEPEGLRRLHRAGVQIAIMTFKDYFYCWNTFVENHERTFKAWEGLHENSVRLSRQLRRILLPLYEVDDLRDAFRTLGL

Row | SMILES | Potency [1] | outcome [2] | Potency [3] | outcome [4] | outcome [5] | outcome [6] | Potency [7] | outcome [8] | Potency [9] | Potency [10] | Potency [11] | Potency [12] | activity change, negative = inhibition [7] | activity change, negative = inhibition [3] | activity change, negative = inhibition [4] | activity change, negative = inhibition [11]
1 | C[n+]1cc2c3c(ccc2c2ccc4cc5c(cc4c21)OCO5)OCO3 | 1.78 µM (active) | inactive | inactive | inactive | inactive | inactive | – | – | – | – | – | – | – | – | – | –
2 | COc1ccc2c(c1OC)C(=O)O[C@@H]2[C@H]1c2c(cc3c(c2OC)OCO3)CCN1C | – | inactive | inactive | inactive | – | inactive | inactive | inactive | inactive | inactive | inactive | – | – | – | – | –
3 | NC(N)=N/N=C/c1c(Cl)cccc1Cl | – | inactive | inactive | inactive | – | inactive | – | inactive | inactive | inactive | inactive | – | – | – | – | –
4 | CCc1cccc(N(C)C(N)=Nc2cccc3ccccc23)c1 | – | inactive | inactive | inactive | – | inactive | inactive | inactive | inactive | inactive | inactive | – | – | – | – | –
5 | OCCN1CCN(CC/C=C2/c3ccccc3Sc3ccc(C(F)(F)F)cc32)CC1 | inactive | inactive | inactive | inactive | – | inactive | – | inactive | inactive | inactive | inactive | – | – | – | – | –
6 | Brc1c(NC2=NCCN2)ccc2nccnc12 | – | inactive | – | inactive | – | inactive | inactive | inactive | – | inactive | – | – | – | – | – | –
7 | CC(=O)Nc1nnc(S(N)(=O)=O)s1 | inactive | inactive | inactive | inactive | – | inactive | inactive | inactive | inactive | inactive | inactive | – | – | – | – | –
8 | O=C1NCN(c2ccccc2)C12CCN(CCCC(c1ccc(F)cc1)c1ccc(F)cc1)CC2 | – | inactive | inactive | inactive | – | – | 18.7 µM (active) | inactive | inactive | inactive | – | – | – | – | – | –
9 | NC(N)=NC(=O)Cc1c(Cl)cccc1Cl | inactive | inactive | inactive | inactive | – | inactive | inactive | inactive | inactive | inactive | inactive | – | – | – | – | –
10 | CCOC(=O)C1=C(C)NC(C)=C(C(=O)OC)C1c1cccc(Cl)c1Cl (stereo not drawn) | – | inactive | inactive | – | – | – | – | – | – | inactive | inactive | – | – | – | – | –
11 | CN(C)CCCN1c2ccccc2Sc2ccc(C(F)(F)F)cc21 | – | inactive | inactive | inactive | – | – | inactive | inactive | inactive | inactive | – | – | – | – | – | –
12 | CN1C[C@H](C(=O)N[C@]2(C)O[C@@]3(O)[C@@H]4CCCN4C(=O)[C@H](Cc4ccccc4)N3C2=O)C[C@@H]2c3cccc4[nH]cc(c34)C[C@H]21 | inactive | inactive | inactive | inactive | – | – | inactive | inactive | inactive | inactive | inactive | – | – | – | – | –
13 | C[C@]12CCC(=O)C=C1CC[C@@H]1[C@@H]2CC[C@@]2(C)[C@H]1CC[C@]2(O)C(=O)CO | – | inactive | inactive | inactive | – | inactive | inactive | inactive | inactive | inactive | inactive | – | – | – | – | –
14 | NC(=O)c1ncn([C@@H]2O[C@H](CO)[C@@H](O)[C@H]2O)c1O | – | inactive | inactive | inactive | inactive | inactive | inactive | inactive | inactive | inactive | – | inactive | – | – | – | –
15 | NC(=Nc1ccccc1)Nc1ccccc1 | – | – | inactive | inactive | – | – | inactive | – | – | inactive | inactive | – | – | – | – | –
16 | Cc1nc2ccccn2c(=O)c1CCN1CCC(C(=O)c2ccc(F)cc2)CC1 | – | inactive | inactive | inactive | – | inactive | inactive | inactive | inactive | inactive | inactive | – | – | – | – | –
17 | c1ccc2c(c1)CCCC2C1=NCCN1 (stereo not drawn) | – | inactive | inactive | inactive | – | inactive | inactive | inactive | inactive | inactive | inactive | – | – | – | – | –
18 | CCCCCN(CCCCC)C(=O)C(CCC(=O)O)NC(=O)c1ccc(Cl)c(Cl)c1 (stereo not drawn) | inactive | inactive | inactive | – | – | – | inactive | inactive | inactive | inactive | inactive | – | – | – | – | –
19 | Cc1ccc(Cl)c(Nc2ccccc2C(=O)O)c1Cl | inactive | inactive | 17.8 µM (active) | – | – | – | inactive | inactive | inactive | inactive | inactive | – | – | – | – | –
20 | COc1ccc(CCN(C)CCCC(C#N)(c2cc(OC)c(OC)c(OC)c2)C(C)C)cc1OC (stereo not drawn) | – | inactive | inactive | inactive | – | inactive | inactive | inactive | inactive | inactive | inactive | – | – | – | – | –
21 | O=C(O)CN(CCOCCOCCN(CC(=O)O)CC(=O)O)CC(=O)O | – | inactive | – | – | – | inactive | – | inactive | inactive | inactive | – | – | 1.04% [at 0.727 µM] | 15.2% [at 0.505 µM] | -3.01% [at 0.575 µM] | 0.103% [at 1.07 µM]
22 | O=C(CCNNC(=O)c1ccncc1)NCc1ccccc1 | inactive | inactive | inactive | inactive | – | inactive | inactive | inactive | inactive | inactive | inactive | – | – | – | – | –
23 | CNC1(C)C2CCC(C2)C1(C)C (stereo not drawn) | – | inactive | inactive | inactive | – | inactive | inactive | inactive | inactive | inactive | – | – | – | – | – | –
